Screening data from PubChem.
This is one part of a sample in which hits are shown more often than they occur.
U2OS ROS induce: inducers of reactive oxygen species in cancer cells; U2OS ROS induction, H2DCF-DA fluorescence; ROS induction (% of piperlongumine), % at 10 µM; hit rate 2% among 46,000; AID 624156; in the data active = ROS induction above about 79%, passing the limit was not always enough; inconclusive = no clear call, values can overlap the other calls
NOMO-1 viab: STK33 inhibitor candidate reducing NOMO-1 cell viability; NOMO-1 AML viability, CellTiter-Glo luminescence, 72 h; inhibition, % (test concentration not listed); hit rate 7.5% among 37,000; AID 2330; in the data active = inhibition above about 80%; inconclusive = no clear call, values can overlap the other calls
Hits are given with their value; 0 = inactive; ? = inconclusive; - = no result shown.

SMILES	U2OS ROS induce	NOMO-1 viab
CC[C@H]1CN2CCc3cc(OC)c(OC)cc3[C@@H]2C[C@@H]1C[C@H]1NCCc2cc(O)c(OC)cc21	0	120
C[C@H]1CC[C@@H]2[C@@H](C)[C@H]3[C@H](C[C@H]4[C@@H]5CC=C6C[C@@H](O[C@@H]7O[C@H](CO)[C@H](O)[C@H](O[C@@H]8O[C@H](CO)[C@@H](O)[C@H](O)[C@H]8O)[C@H]7O[C@@H]7O[C@@H](C)[C@H](O)[C@@H](O)[C@H]7O)CC[C@]6(C)[C@H]5CC[C@]34C)N2C1	0	0
CC1C/C=C/C2C3OC3(C)C(C)C3C(Cc4ccccc4)NC(=O)C23OC(=O)O/C=C/C(C)(O)C1=O (stereo not given)	0	93
COc1cc2c(cc1O)CCNC2C (stereo not given)	0	0
C=CC1C[N+]2([O-])CCC1CC2C(O)c1ccnc2ccc(OC)cc12 (stereo not given)	0	-
Oc1cccc2cccnc12	0	111
COc1cc2c(cc1OC)C13CCN(C)CC4=CCOC5CC(=O)N2C1C5C4CC3=O (stereo not given)	0	0
CC1=C2C[C@H]3[C@@H](CC=C4C[C@@H](O)CC[C@@]43C)[C@@H]2CC[C@]12O[C@@H]1C[C@H](C)CN[C@H]1[C@H]2C	0	0
CCCC(C)n1[nH]c(=O)c2c1NC(=O)CSC2c1cccc([N+](=O)[O-])c1 (stereo not given)	-	0
C[C@@H]1C(=O)O[C@H]2[C@H]1CC[C@@]1(C)C=CC(=O)[C@@]3(C)O[C@@]213	0	88
CCc1cccc(C)c1N(C(=O)CCl)C(C)COC (stereo not given)	0	0
C[C@H]1CN([C@@H](C)CO)C(=O)CCCn2cc(nn2)CO[C@H]1CN(C)C(=O)Oc1cccc2ccccc12	0	-
COCc1cc(OC(=O)N(C)C)nc(-c2ccncc2)n1	0	0
C=C1[C@]23C(=O)O[C@@H](C)[C@]2(O)C(=O)O[C@@]1(C)[C@H](OC(C)=O)C1=C(C)[C@@]2(C=CC(=O)OC2(C)C)CCC13C (stereo not given in full)	0	0
CCOc1cc(CN2CCN(C(=O)COc3ccc(C)cc3)CC2)ccc1OC	0	0
CCNCC(O)c1cccc(OC(=O)c2ccccc2C)c1 (stereo not given)	0	-
CCC12CCCN3CCC4(c5ccc(OC)c(O)c5N(C(C)=O)C4CC1)C32 (stereo not given)	0	0
C[C@@H](CO)NC(=O)C1C=C2c3cccc4[nH]cc(c34)C[C@H]2N(C)C1 (stereo not given in full)	0	0
COC(=O)c1c(C)n(CCCOC(C)C)c2c1cc(O)c1ccccc12	0	0
CC(C)n1[nH]c(=O)c2c1NC(=O)CSC2c1ccc(Br)cc1 (stereo not given)	0	-
Fc1ccc(Sc2c(F)c(F)nc(N3CCNCC3)c2F)cc1	0	-
Cc1ccnc(NC(c2ccccc2[N+](=O)[O-])c2ccc3ccc(C)nc3c2O)c1 (stereo not given)	0	124
CN(C(=O)Oc1cccc2cccnc12)c1ccccc1	0	-
Cc1nn(Cc2cccc(C(=O)Nc3ccc4oc(=O)cc(C(F)(F)F)c4c3)c2)c(C)c1Cl	0	0
O=c1c2ccccc2nc(C(F)(F)F)n1-c1ccccc1	0	0
SMILES	U2OS ROS induce	NOMO-1 viab
CC(C(=O)Nc1ccc(Cl)cc1C(=O)c1ccccc1)N1C(=O)C2C3C=CC(C3)C2C1=O (stereo not given)	0	0
CCOC(=O)C1(c2ccccc2)CCN(C(=O)c2c(C)oc3ccc(OC)cc23)CC1	80	-
CCCCCc1cc(O)c2c(c1)OC(C)(C)[C@@H]1CCC(C(=O)O)=CC21 (stereo not given in full)	0	0
CN1C[C@H](CNC(=O)OCc2ccccc2)C[C@@H]2c3cccc4c3c(cn4C)C[C@H]21	0	104
CC1(C)CC(=O)C2=C(C1)OC(N)=C(C(=O)OC(C)(C)C)C21C(=O)Nc2ccccc21 (stereo not given)	0	0
c1ccc2c(CNCCc3c[nH]c4ccccc34)cccc2c1	0	106
C[C@H]1CC[C@@H]2[C@@H](C)[C@H]3[C@H](C[C@H]4[C@@H]5CC=C6CC(O[C@@H]7O[C@H](CO)[C@@H](O)[C@H](O[C@@H]8O[C@H](CO)[C@@H](O)[C@H](O)[C@H]8O)[C@@H]7O[C@@H]7O[C@@H](C)[C@H](O)[C@@H](O)[C@H]7O)CC[C@]6(C)[C@H]5CC[C@]34C)N2C1 (stereo not given in full)	0	110
CCCN1CCc2cccc3c2[C@H]1Cc1ccc(O)c(O)c1-3	0	113
C/C=C(\C)[C@H](O)[C@H](C)/C=C(C)/C=C/C/C(C)=C/Cc1[nH]c(OC)c(OC)c(=O)c1C	0	99
CC(N)Cc1c[nH]c2ccc(OCc3cccs3)cc12 (stereo not given)	99	0
